Test results reported in publication PMC4552634, “A New Set of Chemical Starting Points with Plasmodium falciparum Transmission-Blocking Potential for Antimalarial Drug Discovery” (PLoS ONE, 2015).
Screen size: about 13,000 compounds; about 3,200 (25%) showed an effect of 50% or more. Some of the results follow.

Tested on: P. falciparum stage V gametocytes
Set-up: BacTiter-Glo ATP luminescence viability of purified stage V gametocytes in 384-well plates, per cent inhibition versus DMSO
Conditions: 48 h, 5 µM; inhibitor

In order of rising “% Inhibition” value:
1. CCN(CCC1(c2ccc(Cl)c(Cl)c2)CN(C(=O)c2cc(OC)c(OC)c(OC)c2)CCO1)C1CC2c3ccccc3CC21 (centres unmarked) [TCMDC-135570]  -88.52%
2. O=S(=O)(c1c(Cl)cc(Cl)cc1Cl)N1CCCCC(c2ccc(F)c(F)c2)=N1 [TCMDC-135420]  -45.8%
3. O=C(Nc1ccc(-c2oc(C(=O)NCCc3cccc(Cl)c3)cc2-c2ccncc2)cc1)Nc1cccc(Cl)c1 [TCMDC-135809]  -31.28%
4. Cc1cc2c(/C=C/C(=O)NC3CCC(CCN4CCc5ccc(C#N)cc5CC4)CC3)cccc2[nH]1 (centres unmarked) [TCMDC-139674]  -23%
5. Cc1nnsc1C(=O)Nc1cccc(-c2cccc(-c3nc4c(C)cccc4[nH]3)c2)c1 [TCMDC-137086]  -18.91%
6. Cc1nnsc1C(=O)Nc1ccc(-c2cccc(-c3nc4ccc(F)cc4[nH]3)c2)cc1 [TCMDC-137080]  -15.9%
7. Cc1cccc(C(=O)Nc2ccnc(N(C)CCCN(C)Cc3cccc(O)c3)c2)c1 [TCMDC-134953]  -14.35%
8. Cc1cccc2[nH]c(-c3ccc(-c4ccc(CN5CCN(CCC#N)CC5)cc4)cc3)nc12 [TCMDC-133867]  -11.37%
9. NC(=O)c1cccc(C(=O)Nc2cccc(-c3cccc(-c4nc5ccc(F)cc5[nH]4)c3)c2)c1 [TCMDC-132198]  -10.48%
10. Cc1cccc2[nH]c(-c3ccc(-c4cccc(CN5CCC(C(N)=O)CC5)c4)cc3)nc12 [TCMDC-132694]  -8.961%
11. Cc1nnsc1C(=O)Nc1cccc(-c2cccc(-c3nc4ccc(C(F)(F)F)cc4[nH]3)c2)c1 [TCMDC-137084]  -5.727%
12. C[C@@H](NC(=O)c1nn(-c2ccc(Cl)cc2)c(=O)c2ccccc12)C(C)(C)C [TCMDC-124772]  -4.584%
13. CC(C)CNC(=O)c1ccnc(-c2ccc(CNCCCc3ccccc3)cc2)c1 [TCMDC-134252]  -3.007%
14. CC[C@H](C)CNC(=O)c1cncc(-c2ccc(CNCCCc3ccccc3)cc2)c1 [TCMDC-134246]  -1.463%
15. Cc1cccc2[nH]c(-c3ccc(-c4ccc(CN5CCCCC5)cc4)cc3)nc12 [TCMDC-133901]  -1.455%
16. O=C(Nc1cccc(-c2ccc(-c3nc4ccc(F)cc4[nH]3)cc2)c1)c1csnn1 [TCMDC-136900]  -0.6993%
17. Cc1nc(N)nc(N)c1OCc1cccc2ccccc12 [TCMDC-131357]  -0.5645%
18. CCn1c(-c2cc(C)on2)nc2cnc(Oc3ccc(C(=O)N4CC(=O)N(C)C4C(C)(C)C)cc3)cc21 (centres unmarked) [TCMDC-134940]  2.551%
19. CCc1c[nH]c2c(N3CCCC3=O)cc(C(=O)N[C@@H](Cc3ccccc3)[C@H](O)CNC(C)(C)c3cccc(C(F)(F)F)c3)cc12 [TCMDC-134402]  2.989%
20. Cc1cccc2[nH]c(-c3cccc(-c4ccc(NC(=O)c5cccc(C(N)=O)c5)cc4)c3)nc12 [TCMDC-132201]  3.68%
21. Cc1cccc2[nH]c(-c3ccc(-c4ccc(CN5CCN(CCO)CC5)cc4)cc3)nc12 [TCMDC-133033]  4.83%
22. CC(C)(C)c1nn(-c2ccccc2)c2[nH]c(=O)c(CNC3CCCC3)cc12 [TCMDC-136483]  5.874%
23. Cc1cccc2[nH]c(-c3ccc(-c4ccc(CN5CCN(CCN6CCOCC6)CC5)cc4)cc3)nc12 [TCMDC-133931]  6.93%
24. CC(=O)Nc1nc(C(=O)Nc2cccc(-c3ccc(-c4nc5ccc(F)cc5[nH]4)cc3)c2)cs1 [TCMDC-137126]  7.232%
25. Cc1nnsc1C(=O)Nc1cccc(-c2ccc(-c3nc4ccccc4[nH]3)cc2)c1 [TCMDC-137083]  11.59%
26. COc1ccc(CNc2ncnc3c2[nH]c2ccc(F)cc23)cc1 [TCMDC-124466]  15.1%
27. Cc1cccc2c(C(=O)NC3CCN(Cc4ccccc4)CC3)cc(-c3cccnc3)nc12 [TCMDC-124900]  15.64%
28. Cc1cccc2[nH]c(-c3ccc(-c4ccc(CN5CCN(c6ccncc6)CC5)cc4)cc3)nc12 [TCMDC-132919]  17.4%
29. Cc1nnsc1C(=O)Nc1cccc(-c2csc(-c3nc4ccccc4[nH]3)c2)c1 [TCMDC-132394]  19.6%
30. CCc1cn(C)c2c(N3CCCC3=O)cc(C(=O)N[C@@H](Cc3ccccc3)[C@H](O)CNCc3cccc(OC)c3)cc12 [TCMDC-135195]  21.06%
31. Cc1cccc2[nH]c(-c3ccc(-c4cccc(CN5CCCC5CN)c4)cc3)nc12 (centres unmarked) [TCMDC-132993]  21.61%
32. CCn1ncc2c(N3CCCC3=O)cc(C(=O)N[C@@H](Cc3ccccc3)[C@H](O)CNC(C)(C)c3cccc(C(F)(F)F)c3)cc21 [TCMDC-135064]  21.85%
33. CCC1CN(S(=O)(=O)c2ccc3c(c2)NC(=O)CC(=O)N3)c2cc(Cl)ccc2O1 (centres unmarked) [TCMDC-125278]  25.65%
34. Cc1cccc(-c2cccc(CNc3nc(NCCc4ccc(O)cc4)nc(N4CCNCC4)n3)c2)c1 [TCMDC-133810]  31.6%
35. CC(C)CNC(=O)c1cncc(-c2ccc(CN3CCC(N4CCCC4)CC3)cc2)c1 [TCMDC-134236]  32.19%
36. Cc1nnsc1C(=O)Nc1ccc(-c2cccc(-c3nc4ccc(C(F)(F)F)cc4[nH]3)c2)cc1 [TCMDC-137085]  34.28%
37. Cc1cccc2[nH]c(-c3cccc(-c4ccc(CN5CCCC5CN)cc4)c3)nc12 (centres unmarked) [TCMDC-132991]  36.61%
38. CCc1c[nH]c2c(N3CCCC3=O)cc(C(=O)N[C@@H](Cc3ccccc3)[C@H](O)CNC(C)(C)c3cccc(OC)c3)cc12 [TCMDC-134404]  44.35%
39. Cc1cccc2[nH]c(-c3ccc(-c4ccc(CN5CCCC5CN)cc4)cc3)nc12 (centres unmarked) [TCMDC-132999]  66.58%
40. Cc1nnsc1C(=O)Nc1cccc(-c2ccc(-c3nc4ccc(C(F)(F)F)cc4[nH]3)cc2)c1 [TCMDC-137088]  70.24%
41. Cc1nnsc1C(=O)Nc1cccc(-c2cccc(-c3nc4ccc(F)cc4[nH]3)c2)c1 [TCMDC-137081]  77.92%
42. Cc1nnsc1C(=O)Nc1ccc(-c2cccc(-c3nc4c(C)cccc4[nH]3)c2)cc1 [TCMDC-137087]  78.56%
43. Cc1nnsc1C(=O)Nc1cccc(-c2ccc(-c3nc4ccc(F)cc4[nH]3)cc2)c1 [TCMDC-137082]  79.62%
44. CC[C@H](C)CNC(=O)c1ccnc(-c2ccc(CNCCCc3ccccc3)cc2)c1 [TCMDC-134251]  81.79%
45. Cc1nnsc1C(=O)Nc1cccc(-c2cccc(-c3nc4ccccc4[nH]3)c2)c1 [TCMDC-137078]  82.4%
46. Cc1cccc2[nH]c(-c3ccc(-c4ccc(CN5CCN(C6CCN(C)CC6)CC5)cc4)cc3)nc12 [TCMDC-133865]  83.09%
47. CCc1cn(C)c2c(N3CCCC3=O)cc(C(=O)N[C@@H](Cc3ccccc3)[C@H](O)CNC(C)(C)c3cccc(C(F)(F)F)c3)cc12 [TCMDC-135197]  87.86%
48. CCc1cn(C)c2c(N3CCCC3=O)cc(C(=O)N[C@@H](Cc3ccccc3)[C@H](O)CNC(C)(C)c3cccc(OC)c3)cc12 [TCMDC-135196]  90.21%
49. Cc1cccc2[nH]c(-c3ccc(-c4ccc(CN5CCN(CC6CCCN(C)C6)CC5)cc4)cc3)nc12 (centres unmarked) [TCMDC-133898]  93.25%
50. Cc1cccc2[nH]c(-c3ccc(-c4ccc(CN5CCCC(N)C5)cc4)cc3)nc12 (centres unmarked) [TCMDC-133863]  93.4%
